Screening data deposited in PubChem BioAssay by National Center for Advancing Translational Sciences (NCATS).
Most compounds without a hit are left out; they make up all but 21% or so of the library.
Pf growth 96h – P. falciparum growth inhibition at 96 hours. 6.9% of 320,000 active. AID 504834. Potency, µM (titrated, usually from 28.7 µM), without a hit: at the highest dose activity change, negative = inhibition, most hits filed as inhibitors. P. falciparum luciferase reporter growth, 96 h; note: potency is the fitted concentration of half-maximal effect; % is set by controls: 0 for no effect and ±100 for the full control effect
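Plates of compound plus infected erythrocytes (2% hematocrit, 0.05% parasitemia final) incubate 96 hours, 37 C, 5% CO2. Detection reagent added; reduced luminescence from the parasites' luciferase reporter flags inhibition.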
HCMV inh – blocks human cytomegalovirus replication | HFF cells, HCMV-luciferase reporter, 72 h; hits give low values | activity change, negative = inhibition, % at 57.5 µM | 4.5% of 410,000 active | AID 1259415; in the data active = activity change below about -60%; inconclusive = no clear call, values can overlap the other calls; inactive = above about -39%; note: % is set by controls: 0 for no effect and ±100 for the full control effect
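HFF cells seeded 16 h at 37C, treated with compounds, infected with luciferase-reporter HCMV at MOI 1 PFU/cell; luciferase read at 72 h post infection, normalized to buffer-only and Salinomycin controls.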
Pf growth 48h – inhibits P. falciparum growth in the first generation, 48 h. AID 504832. Potency, µM (top dose mostly 28.7 µM), for inactives: at the top dose activity change, negative = inhibition, actives largely listed as inhibitors. 5.9% of 310,000 active. P. falciparum luciferase growth in erythrocytes, 48 h; note: potency is the fitted concentration of half-maximal effect; % is set by controls: 0 for no effect and ±100 for the full control effect
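First compound was added to culture medium, then infected red cells at 0.1% parasitemia and 2% hematocrit (final). After incubation at 37 C under 5% CO2, luciferase detection reagent was dispensed and light output recorded.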
Shiga toxin inh – blocks Shiga toxin action in Vero cells; Vero cells, Shiga toxin protein synthesis inhibition reporter; inhibition, % at 38.7 µM; 9.2% of 290,000 active; in the data active = inhibition mostly above about 28%, no sharp cut-off; inactive = mostly below about 43%; note: 0% is about no effect
HCV inhibitor – HCV inhibition | Huh7.5.1 HCVcc-Cre infection, luciferase reporter, 44 h | Potency, µM (doses to about 41.8 µM), inactives show at the highest dose activity change, negative = inhibition, hits mostly inhibitors | 3.4% of 340,000 active | AID 651820; note: potency is the fitted concentration of half-maximal effect; % is set by controls: 0 for no effect and ±100 for the full control effect
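A cell-based infection assay in which seeded cells (1,000 per well) receive test compound after 4 h, are inoculated with HCVcc-Cre at approximately 0.5 moi, and are incubated 44 h before luminescence detection.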
Cycloheximide cs – counter-screen hit for Shiga toxin inhibitors, cycloheximide | cell reporter, cycloheximide protein synthesis inhibition counterscreen | max response, % | 12% of 300,000 active; in the data active = max response mostly above about 13%, no sharp cut-off; inactive = mostly below about 14%; note: read at 38.3 µM for the half of the compounds with a filed dose; 0% is about no effect
* marks the source's active call; other numbers are inactive results; [ ] = remark or other dose. Unless noted, calls come from the whole dose curve; as a rule, active = well fitted inhibition curve with a large enough effect; inconclusive = small, poorly fitted or top-dose-only effect, or another doubt; inactive = no such curve, though single readings can be large or run the other way.

COc1cccc(C(=O)Nc2cccc(NC(=O)c3ccccc3Cl)c2)c1 was read as Pf growth 96h inactive, HCMV inh -97*, Pf growth 48h 0%, Shiga toxin inh 23, HCV inhibitor -18% and Cycloheximide cs 13.
For Brc1ccccc1CN1CCC(N2CCCCC2)CC1 the results were Pf growth 96h 1%, HCMV inh -1, Pf growth 48h -1%, Shiga toxin inh 5, HCV inhibitor 4µM* and Cycloheximide cs 2.
Screening CCCCCCN(C(=O)CCCCCN1C(=O)NC(c2ccc(-c3ccccc3)cc2)C(C(=O)OCc2ccccc2)=C1C)C(C(=O)NCCCC)C1CCCCC1 (stereo not drawn) returned Pf growth 96h 2.6µM*, HCMV inh 10, Pf growth 48h 0.83µM*, Shiga toxin inh 16 and Cycloheximide cs -7.
CCOC(=O)/C(C#N)=C/Nc1ccccc1OC was read as Pf growth 96h 3%, HCMV inh 145, Pf growth 48h 68%, Shiga toxin inh 43*, HCV inhibitor -29% and Cycloheximide cs 25*.
`CCOCc1c(C(=O)Nc2ccc3nc(N4CCOCC4)sc3c2)oc2ccccc12` gave Pf growth 96h inconclusive, HCMV inh 44, Pf growth 48h 15µM* and HCV inhibitor inconclusive.
For O=C(CCN1C(=O)/C(=C/c2ccccc2Cl)SC1=S)NC1CCS(=O)(=O)C1 (stereo not drawn) the results were Pf growth 96h inconclusive, HCMV inh -25, Pf growth 48h 4%, Shiga toxin inh -7, HCV inhibitor 15% and Cycloheximide cs -1.
`S=c1[nH]nc(Cc2ccccc2)n1Cc1ccco1` gave HCMV inh -109*, Pf growth 48h 12%, Shiga toxin inh -10, HCV inhibitor 12% and Cycloheximide cs 7.
CCOC(=O)C1CCN(C(=O)CN2C(=O)c3cccnc3Oc3ccccc32)CC1 was read as Pf growth 96h 32%, HCMV inh -5, Pf growth 48h inconclusive, Shiga toxin inh -9, HCV inhibitor 7% and Cycloheximide cs -2.
Screening Cc1nn(CC2CCCCC2)c(N)c1-c1ccccc1 returned Pf growth 96h inconclusive, HCMV inh 8, Shiga toxin inh 65*, HCV inhibitor 4% and Cycloheximide cs 44*.
Screening COc1ccc(C2NC(=O)CS2)cc1OC (stereo not drawn) returned Pf growth 96h -21%, HCMV inh 28, Pf growth 48h 7%, Shiga toxin inh -17, HCV inhibitor 15% and Cycloheximide cs -4.
`CC(C)(C)S(=O)N1Cc2cc(CO)cc(-c3ccccc3)c2[C@@H]1CCO` (stereo partly drawn) gave HCMV inh -13 and HCV inhibitor -5%.
Screening O=C(CN1CCN(C2CCCCC2)CC1)Nc1ccc(Br)cc1 returned Pf growth 96h 7%, HCMV inh 33, Pf growth 48h -8%, Shiga toxin inh 3, HCV inhibitor 10µM* and Cycloheximide cs 10.
Screening COC(=O)[C@H](CC(C)C)NC(=O)NCc1ccc(Cl)cc1 returned Pf growth 96h 40%, HCMV inh 19, Pf growth 48h 12%, Shiga toxin inh 15, HCV inhibitor 23% and Cycloheximide cs -1.
For CC1(C)NC(=O)N(CC(=O)OCc2cc(=O)n3cc(Br)ccc3n2)C1=O the results were Pf growth 96h 31%, HCMV inh 28, Pf growth 48h 35%, Shiga toxin inh -7, HCV inhibitor 20% and Cycloheximide cs 3.
`COc1cccc(C2CC(=O)Nc3cc(OC)c(OC)c(OC)c32)c1OC(C)C` (stereo not drawn) gave HCMV inh -4.
`COc1ccc(OC)c(S(=O)(=O)NC2CCCCNC2=O)c1` (stereo not drawn) gave Pf growth 96h 1%, Pf growth 48h 3%[0.00184 µM], Shiga toxin inh -7, HCV inhibitor 9% and Cycloheximide cs -5.
CCOc1ccc(C(=O)NNC(=O)CN2C(=O)NC3(CCCC3)C2=O)cc1 was read as Pf growth 96h 28%, HCMV inh -102*, Pf growth 48h 36% and HCV inhibitor -2%.
`COc1ccccc1OCCCOc1ccc([N+](=O)[O-])cc1Cl` gave Pf growth 96h 87%, HCMV inh -15, Pf growth 48h 55%, Shiga toxin inh 126*, HCV inhibitor 22µM* and Cycloheximide cs 50*.
For COc1ccc2c(-c3ccc(S(N)(=O)=O)cc3)c(-c3ccc(S(C)(=O)=O)cc3)sc2c1 the results were HCMV inh -27 and HCV inhibitor 25µM*.
For COc1ccc(C2=NN(C(=O)c3cccs3)C(c3ccccc3OC)C2)cc1OC (stereo not drawn) the results were Pf growth 96h -22%, HCMV inh -38, Pf growth 48h inconclusive, Shiga toxin inh -1, HCV inhibitor 10µM* and Cycloheximide cs -1.
COc1ccc(C(=O)c2ccc(OC)c(N)c2)cc1N was read as HCMV inh 77, Pf growth 48h 135%, Shiga toxin inh 122*, HCV inhibitor 16% and Cycloheximide cs 50*.
Screening O=C(c1ccc([N+](=O)[O-])o1)N1CCCCCC1 returned HCMV inh 6 and HCV inhibitor -21%.
Screening Cc1cccnc1NC(=O)c1ccc2c(c1)OCO2 returned Pf growth 96h 59%, HCMV inh 12, Pf growth 48h 73% and HCV inhibitor 21%.
Screening CCOc1cc(C(=S)N2CCOCC2)ccc1OC returned HCMV inh -3, Pf growth 48h 13%, Shiga toxin inh -13, HCV inhibitor 11% and Cycloheximide cs -2.
Screening CCOc1cc(/C=C/C(=O)c2ccc(OC)c(CN3CCOCC3)c2)cc(Br)c1O returned Pf growth 96h 9.3µM*, HCMV inh -98*, Pf growth 48h 13µM*, Shiga toxin inh 1, HCV inhibitor inconclusive and Cycloheximide cs -6.
Screening COC(=O)c1ccc(C2Nc3ccccc3NC3=C2C(=O)CC(C)(C)C3)cc1 (stereo not drawn) returned Pf growth 96h -13%, HCMV inh 16, Pf growth 48h -11%, Shiga toxin inh -6, HCV inhibitor 16% and Cycloheximide cs -4.
Screening Cc1cc(C(=O)COc2ccccc2[N+](=O)[O-])c(C)n1C1CC1 returned Pf growth 96h 10%, HCMV inh -22, Pf growth 48h 41%, Shiga toxin inh 65*, HCV inhibitor 0% and Cycloheximide cs 28*.
Screening COc1ccccc1Nc1nc(-c2ccc3c(c2)NC(=O)CO3)cs1 returned Pf growth 96h 0%, HCMV inh -64*, Pf growth 48h 0%, Shiga toxin inh 48, HCV inhibitor 10µM* and Cycloheximide cs 20*.
Screening COc1ccc(NC(=O)CCNC(=O)c2ccco2)c(OC)c1 returned Pf growth 96h 58%, HCMV inh -9, Pf growth 48h 9%, Shiga toxin inh 17, HCV inhibitor 1% and Cycloheximide cs 28*.
Screening CCOC(=O)c1ccccc1NC(=O)CN(c1ccccc1OC)S(C)(=O)=O returned Pf growth 96h inconclusive, HCMV inh -15, Pf growth 48h inconclusive, Shiga toxin inh -19, HCV inhibitor -16% and Cycloheximide cs 1.
`C=CCOc1c(Cl)cc(CNc2ccc(C)c(Cl)c2)cc1OC` gave Pf growth 96h inconclusive, Shiga toxin inh -10 and Cycloheximide cs -3.
